Measured values published in the supplement of paper PMC13380429.
Unmarked numbers belong to inactive results.

Tested on: Vero E6 infected with SARS-CoV-2
Assay: inhibition of SARS-CoV-2 cytopathic effect; higher = more antiviral protection, active = above 15
Settings: 48 h

| Compound | inhibition of SARS-CoV-2 cytopathic effect (1 nM) [%] | inhibition of SARS-CoV-2 cytopathic effect (8.33 nM) [%] | inhibition of SARS-CoV-2 cytopathic effect (100 nM) [%] | inhibition of SARS-CoV-2 cytopathic effect (833.33 nM) [%] | inhibition of SARS-CoV-2 cytopathic effect (10000 nM) |
| --- | --- | --- | --- | --- | --- |
| O=c1oc2c(O)c(O)cc3c(=O)oc4c(O)c(O)cc1c4c23 [ellagic-acid] | 0.02 | 0.42 | 4.12 | 1.76 | -1.74% |
| NCCc1c[nH]c2ccc(O)cc12 [serotonin] | -0.73 | -0.57 | 2.41 | 2.28 | 0.37% |
| C[C@]12CC[C@@H]3c4ccc(OC(=O)c5ccccc5)cc4CC[C@H]3[C@@H]1CC[C@@H]2O [estradiol-benzoate] | -5.16 | -2.11 | -2.68 | -4.8 | -5.99% |
| CC(C)[C@]12O[C@H]1[C@@H]1O[C@]13[C@]1(O[C@H]1C[C@H]1C4=C(CC[C@@]13C)C(=O)OC4)[C@@H]2O [triptolide] | -1.16 | -2.32 | -12.1 | -9.06 | -8.11% |
| Cc1ccc(Cl)c(OC[C@H](O)CNC(C)C)c1 [1-(2-chloro-5-methylphenoxy)-3-(isopropylamino)-2-propanol] | 0.19 | -0.3 | -0.68 | 0.3 | -2.47% |
| O=C(c1ccc(F)cc1)C1CCN(CCn2c(=O)[nH]c3ccccc3c2=O)CC1 [ketanserin] | 1.58 | -0.51 | -0.25 | 2 | -1.33% |
| C[C@]12CC[C@H](O)C[C@H]1CC[C@@H]1[C@@H]2CC[C@]2(C)[C@@](O)(c3ccoc3)CC[C@]12O [rostafuroxine] | 3.43 | -0.48 | 1.69 | -1.79 | -1.77% |
| Cn1cc(C2=C(c3cn(C4CCN(Cc5ccccn5)CC4)c4ccccc34)C(=O)NC2=O)c2ccccc21 [enzastaurin] | 0.18 | 1.89 | 1.4 | 1.31 | 3.94% |
| Nc1c(Br)cc(Br)cc1CN[C@H]1CC[C@H](O)CC1 [ambroxol] | -4.07 | -1 | -0.99 | 1.23 | -1.75% |
| Cc1nc2c(OCc3ccccc3)cccn2c1CC#N | -1.06 | 0.99 | 2.87 | 0.07 | 1.07% |
| COc1cc([C@@H]2c3cc4c(cc3[C@@H](O[C@@H]3O[C@@H]5CO[C@@H](C)O[C@H]5[C@H](O)[C@H]3O)[C@H]3COC(=O)[C@H]23)OCO4)cc(OC)c1O [etoposide] | 6.79 | -0.79 | -0.58 | -2.82 | 4.17% |
| OCc1cc(C(O)CNCCCCCCOCCCCc2ccccc2)ccc1O (stereo not given) [salmeterol] | 0.19 | 2.26 | 10.4 | 1.95 | -1.77% |
| COc1cc(/C=C2\CCC/C(=C\c3ccc(O)c(OC)c3)C2=O)ccc1O [cyclovalone] | -0.89 | 0.77 | 2.28 | 6.64 | 29.5% (active) |
| Oc1c(CN2CCCC2)cc(COCc2ccccc2)c2cccnc12 | -1.11 | -0.88 | 0.87 | -0.42 | 2.93% |
| CNCC(O)c1ccc(OC(=O)C(C)(C)C)c(OC(=O)C(C)(C)C)c1 (stereo not given) [dipivefrine] | 0.87 | 3.76 | 1.77 | 1.42 | 0.56% |
| CCCC[C@H](NC(=O)[C@@H]1[C@@H]2[C@H](CN1C(=O)[C@@H](NC(=O)NC1(CS(=O)(=O)C(C)(C)C)CCCCC1)C(C)(C)C)C2(C)C)C(=O)C(=O)NC1CC1 [narlaprevir] | 0.96 | 1.32 | 0.06 | 3.2 | 0.24% |
| CCOC(=O)c1c(C)n(C)c2ccc(O)cc12 [mecarbinate] | -0.79 | -1.26 | -2.84 | -2.4 | -2.61% |
